Cytotoxicity call data for 71 molecules are collected here from the antibiotic and cytotoxicity screens of Wong et al. (2023).

The campaign covered roughly 39,000 compounds. About 3,300 (8.5%) were called active. This excerpt belongs to a sample that is enriched for actives.

In the experiment the test system is HepG2. Nature of the experiment: cytotoxicity call (relative viability < 0.9). The note with it: 10 µM.
Turning to `C[C@H](CO)N1C[C@H](C)[C@H](CN(C)C(=O)Nc2cccc(Cl)c2Cl)OCc2ccccc2-c2ccccc2C1=O`, the cytotoxicity call was “inactive”.
Next, `C[C@@H]1CN([C@@H](C)CO)C(=O)c2cc(NC(=O)Cc3ccccc3)ccc2O[C@H]1CN(C)S(=O)(=O)c1ccccc1`: “inactive”; `C[C@H](CO)N1C[C@H](C)[C@@H](CN(C)S(=O)(=O)c2cccc(F)c2)Oc2ncc(C#CC3CCCC3)cc2C1=O`: “inactive”; `COc1ccc(S(=O)(=O)N(C)C[C@@H]2OCCCC[C@H](C)Oc3ccc(NC(=O)Nc4c(C)noc4C)cc3C(=O)N([C@@H](C)CO)C[C@@H]2C)cc1`: “inactive”.
In the case of `C[C@H]1CCCCO[C@@H](CN(C)C(=O)Nc2ccc(F)cc2)[C@@H](C)CN([C@@H](C)CO)C(=O)c2cc(NC(=O)Nc3ccc(C(F)(F)F)cc3)ccc2O1`, the cytotoxicity call is “inactive”.
Regarding `C[C@@H]1CN([C@@H](C)CO)C(=O)c2cc(NC(=O)Nc3ccc(C(F)(F)F)cc3)ccc2O[C@@H]1CN(C)Cc1ccc(-c2ccccc2)cc1`, the cytotoxicity call is “active”.
For `C[C@@H]1CN([C@@H](C)CO)C(=O)c2cc(NC(=O)Nc3cccc4ccccc34)ccc2O[C@H]1CN(C)C(=O)Nc1ccc(F)cc1`, the cytotoxicity call was “inactive”.
As to `C[C@H](CO)N1C[C@H](C)[C@@H](CN(C)C(=O)C2CCC2)Oc2cc(C#Cc3ccncc3)ccc2S1(=O)=O`, the cytotoxicity call is “active”.
Take `O=C(CCCCCNC(=O)OCCCCO[C@@H]1C[C@H](C2CCCCC2)C=C(C(=O)N2CCOCC2)O1)NO`: the cytotoxicity call was “inactive”.
In the case of `COc1cccc(C#Cc2ccc3c(c2)O[C@H](CN(C)C(=O)c2ccccn2)[C@H](C)CN([C@H](C)CO)S3(=O)=O)c1`, the cytotoxicity call is “active”.
For `COc1ccc(NC(=O)Nc2ccc3c(c2)C(=O)N([C@H](C)CO)C[C@H](C)[C@@H](CN(C)C(=O)Nc2cccc4ccccc24)OCCCC[C@@H](C)O3)cc1`, the cytotoxicity call is “inactive”.
Turning to `C[C@@H]1CN([C@H](C)CO)C(=O)c2cc(NC(=O)Cc3cn(C)c4ccccc34)ccc2O[C@@H]1CN(C)S(C)(=O)=O`, the cytotoxicity call was “inactive”.
Take `CC(C)=CCC1=C(O)C(=O)c2ccccc2C1=O`: the cytotoxicity call was “inactive”.
On to `C[C@@H]1CCCCO[C@H](CN(C)Cc2ccc3c(c2)OCO3)[C@H](C)CN([C@H](C)CO)C(=O)c2cc(NC(=O)c3ccccc3)ccc2O1`, for which the cytotoxicity call is “inactive”.
With `C[C@@H]1CN([C@H](C)CO)S(=O)(=O)c2ccc(C#CC3(O)CCCC3)cc2O[C@@H]1CN(C)C(=O)c1cccnc1`, the cytotoxicity call is “inactive”.
Regarding `C[C@H]1CN([C@@H](C)CO)C(=O)c2cc(NS(=O)(=O)c3ccccc3)ccc2O[C@H]1CN(C)Cc1ccc(Cl)c(Cl)c1`, the cytotoxicity call was “inactive”.
Regarding `C[C@H]1CCCCO[C@H](CN(C)S(=O)(=O)c2cn(C)cn2)[C@@H](C)CN([C@@H](C)CO)C(=O)c2cc(NS(C)(=O)=O)ccc2O1`, the cytotoxicity call is “inactive”.
On to `C[C@H]1CN([C@@H](C)CO)C(=O)c2cc(NC(=O)NC3CCCCC3)ccc2O[C@@H]1CN(C)Cc1ccc(-c2ccccc2)cc1`, for which the cytotoxicity call was “active”.
Regarding `O=C(NCC1CC1)[C@@H]1[C@@H](CO)[C@@H]2Cn3c(cccc3=O)[C@H]1N2C(=O)c1cccnc1`, the cytotoxicity call is “inactive”.
On to `C[n+]1c2cc(N)ccc2cc2ccc(N)cc21.[Cl-]`, for which the cytotoxicity call was “active”.
As to `COc1cc(OC)nc([C@@H](NC(=O)C2CCN(CCN3C(=O)c4ccccc4C3=O)CC2)c2ccc(F)cc2)n1`, the cytotoxicity call was “inactive”.
With `COc1ccccc1C#Cc1ccc2c(c1)O[C@@H](CN(C)Cc1cncnc1)[C@@H](C)CN([C@@H](C)CO)S2(=O)=O`, the cytotoxicity call is “inactive”.
Take `COCCNC(=O)C[C@H]1CC[C@@H](NS(=O)(=O)c2ccc(C)cc2)[C@@H](CO)O1`: the cytotoxicity call was “inactive”.
In the case of `C[C@@H]1CN([C@H](C)CO)C(=O)Cc2cc(NC(=O)C3CC3)ccc2O[C@@H]1CN(C)S(=O)(=O)c1cn(C)cn1`, the cytotoxicity call is “inactive”.
Next, `COC(=O)[C@H](Cc1ccccc1)N1CC2=C[C@@H]([C@@H](O)CCn3cc(C(=O)NO)nn3)n3c(=O)n(C)c(=O)n3[C@@H]2[C@@H](C2CC2)O1`: “inactive”; `Cc1ccc(S(=O)(=O)N[C@H](C(=O)NCCn2cc(CCC(=O)NO)nn2)C(C)C)cc1`: “inactive”; `NCc1cc2ccc(F)cc2[nH]c1=O`: “inactive”.
For the molecule `O=C(C[C@H]1C[C@H]2c3cc(NC(=O)Nc4ccc(C(F)(F)F)cc4)ccc3O[C@H]2[C@@H](CO)O1)NCc1cc(F)ccc1F`, the cytotoxicity call was “inactive”.
As for `C[C@@H]1CN([C@@H](C)CO)C(=O)c2cc(NC(=O)Nc3ccc(C(F)(F)F)cc3)ccc2O[C@@H](C)CCCCO[C@H]1CN(C)C(=O)c1ccccc1`, the entry is “inactive”; as for `Cn1cnc(S(=O)(=O)N[C@@H]2C=C[C@@H](CC(=O)Nc3ccccc3)O[C@@H]2CO)c1`, “inactive”.
Consider `NC(=O)c1ccc2nc(-c3ccc(C4(N)CCC4)cc3)c(-c3ccccc3)n2n1`, for which the cytotoxicity call is “inactive”.
As to `COc1ccc(NC(=O)N(C)C[C@@H]2Oc3ccc(NC(=O)Nc4ccc(C(F)(F)F)cc4)cc3C(=O)N([C@@H](C)CO)C[C@@H]2C)cc1`, the cytotoxicity call is “inactive”.
As to `CNc1ccc(-c2nc(N3CCOCC3)c3sc(CN(C)c4ncc(C(=O)NO)cn4)cc3n2)cn1`, the cytotoxicity call is “active”.
On to `CN(C)c1nc(N)nc(CSc2nnnn2C)n1`, for which the cytotoxicity call was “inactive”.
As for `C[C@H](CO)N1C[C@H](C)[C@H](CN(C)C(=O)Nc2cccc3ccccc23)Oc2ccc(NC(=O)Nc3ccc(F)cc3)cc2CC1=O`, the entry is “inactive”; as for `NNC(=O)c1ccc2c(=O)[nH][nH]c(=O)c2c1`, “inactive”; as for `COc1ccc(C(=O)Nc2ccc(CN3C(=O)[C@]4(O[C@H](CC(=O)N(CCO)Cc5ccccc5)[C@@H]([Si](C)(C)c5ccc(OC)cc5)[C@@H]4C)c4ccccc43)cc2)cc1`, “inactive”.
Next, `C[C@H](CO)N1C[C@H](C)[C@H](CN(C)Cc2ccc(C(=O)Nc3ccccc3N)cc2)Oc2ccc(NC(=O)Nc3ccc4c(c3)OCO4)cc2CC1=O`: “inactive”; `C[C@H](CO)N1C[C@H](C)[C@@H](CN(C)Cc2ccc(Oc3ccccc3)cc2)Oc2c(NC(=O)C3CCCCC3)cccc2C1=O`: “active”.
As for `O=C(C[C@H]1CC[C@H]2[C@@H](COC[C@@H](O)CN2C(=O)c2cccnc2)O1)NCC1CC1`, the cytotoxicity call was “inactive”.
Next, `CC(=O)Oc1cc2c(c(C)c1OC(C)=O)CC=C1[C@@]2(C)CC[C@@]2(C)[C@H]3C[C@](C)(C(=O)O)CC[C@]3(C)CC[C@]12C`: “active”; `C[C@@H]1CCCCO[C@@H](CN(C)C(=O)Nc2cccc3ccccc23)[C@H](C)CN([C@@H](C)CO)C(=O)c2cc(NC(=O)C3CCCCC3)ccc2O1`: “inactive”; `C[C@H]1CN([C@@H](C)CO)S(=O)(=O)c2ccc(C#CC3(O)CCCC3)cc2O[C@@H]1CN(C)C(=O)Nc1ccccc1`: “inactive”.
On to `COc1ccc(NC(=O)Nc2ccc3c(c2)C(=O)N([C@@H](C)CO)C[C@H](C)[C@@H](CN(C)Cc2ccccc2)OCCCC[C@H](C)O3)cc1`, for which the cytotoxicity call was “inactive”.
Turning to `C[C@H](CO)N1C[C@H](C)[C@H](CN(C)Cc2ccc(-c3ccccc3)cc2)Oc2ccc(NC(=O)Cc3ccccc3)cc2C1=O`, the cytotoxicity call was “active”.
Take `C[C@@H]1CCCCO[C@@H](CN(C)S(=O)(=O)c2ccc(Cl)cc2)[C@@H](C)CN([C@H](C)CO)C(=O)c2cc(NC(=O)c3ccccc3)ccc2O1`: the cytotoxicity call was “inactive”.
Next, `C[C@@H]1CN([C@H](C)CO)C(=O)c2cccc(NS(=O)(=O)c3ccccc3)c2O[C@@H]1CN(C)S(=O)(=O)c1ccccc1`: “inactive”.
Take `Cc1noc(C)c1NC(=O)Nc1ccc2c(c1)C(=O)N([C@@H](C)CO)C[C@@H](C)[C@H](CN(C)S(=O)(=O)c1cccs1)OCCCC[C@H](C)O2`: the cytotoxicity call was “inactive”.
Regarding `Cc1ccc(OC[C@@H](O)CN)c(C)c1`, the cytotoxicity call is “inactive”.
As for `C[C@@H]1CN([C@H](C)CO)C(=O)c2cc(NC(=O)C3CCCCC3)ccc2O[C@H]1CN(C)Cc1ccc(Oc2ccccc2)cc1`, the entry is “inactive”.
In the case of `C[C@H](CO)N1C[C@H](C)[C@H](CN(C)C(=O)C2CCCCC2)Oc2cc(C#Cc3ccncc3)ccc2S1(=O)=O`, the cytotoxicity call is “active”.
In the case of `C[C@H]1CN([C@@H](C)CO)C(=O)Cc2cc(NC(=O)Nc3ccc(C(F)(F)F)cc3)ccc2O[C@@H]1CN(C)C(=O)Nc1ccc2c(c1)OCO2`, the cytotoxicity call was “inactive”.
Next, `C[C@H]1CN([C@@H](C)CO)C(=O)Cc2cc(NC(=O)NC3CCCCC3)ccc2O[C@H]1CN(C)Cc1ccc(Oc2ccccc2)cc1`: “active”; `COc1ccc(NC(=O)Nc2ccc3c(c2)C(=O)N([C@H](C)CO)C[C@H](C)[C@@H](CN(C)S(=O)(=O)c2ccc(C)cc2)OCCCC[C@H](C)O3)cc1`: “inactive”.
With `COc1ccccc1-c1ccc2n(c1=O)C[C@H]1[C@H](CO)[C@@H](C(=O)NCC3CC3)N(S(C)(=O)=O)[C@@H]21`, the cytotoxicity call is “inactive”.
On to `Cc1noc(C)c1S(=O)(=O)Nc1ccc2c(c1)C(=O)N([C@@H](C)CO)C[C@@H](C)[C@@H](CN(C)C)OCCCC[C@H](C)O2`, for which the cytotoxicity call is “inactive”.
For `COCC(=O)N[C@@H]1C=C[C@H](CC(=O)N2CCCCC2)O[C@@H]1CO`, the cytotoxicity call was “inactive”.
On to `CCCCOc1ccc(CC(=O)NO)cc1`, for which the cytotoxicity call was “active”.
As for `C[C@@H]1CCCCO[C@H](CN(C)Cc2ccc(C(F)(F)F)cc2)[C@H](C)CN([C@H](C)CO)C(=O)c2cc(NC(=O)C3CCCCC3)ccc2O1`, the entry is “inactive”; as for `O=C1CN(S(=O)(=O)Cc2ccccc2)C[C@@H]2[C@@H](c3ccc(C#Cc4ccc(F)cc4)cc3)[C@H](CO)N12`, “active”; as for `C[C@@H]1CCCCO[C@H](CN(C)S(=O)(=O)c2ccc(Cl)cc2)[C@H](C)CN([C@H](C)CO)C(=O)c2cc(NS(=O)(=O)c3ccc(Cl)cc3)ccc2O1`, “active”.
On to `C[C@@H]1CN([C@@H](C)CO)C(=O)c2cc(NS(=O)(=O)c3ccccc3)ccc2O[C@@H](C)CCCCO[C@H]1CN(C)Cc1ccccc1`, for which the cytotoxicity call is “inactive”.
Next, `CN1CCC[C@@H](CC2c3ccccc3Sc3ccccc32)C1`: “active”; `C[C@@H]1CCCCO[C@H](CN(C)C)[C@H](C)CN([C@H](C)CO)C(=O)c2cc(NC(=O)Nc3cccc4ccccc34)ccc2O1`: “inactive”.
In the case of `COCC(=O)N1C[C@]2(CCN(CC2)C(=O)CN2CCOCC2)c2c([nH]c3cc(ccc23)OC)[C@@H]1CO`, the cytotoxicity call is “inactive”.
As to `COCCNC(=O)C[C@@H]1CC[C@@H]2[C@H](COC[C@@H](O)CN2C(=O)Nc2ccccc2OC)O1`, the cytotoxicity call is “inactive”.
With `CC(C)NC(=O)N(C)C[C@H]1Oc2ccc(NC(=O)CCC(F)(F)F)cc2CC(=O)N([C@H](C)CO)C[C@@H]1C`, the cytotoxicity call was “inactive”.
Regarding `C[C@@H]1CN([C@H](C)CO)C(=O)c2cc(NC(=O)Nc3cccc4ccccc34)ccc2O[C@@H](C)CCCCO[C@H]1CN(C)Cc1ccc(C(F)(F)F)cc1`, the cytotoxicity call is “inactive”.
In the case of `C[C@@H]1CCCCO[C@@H](CN(C)C(=O)NC2CCCCC2)[C@H](C)CN([C@@H](C)CO)C(=O)c2cc(NC(=O)c3ccncc3)ccc2O1`, the cytotoxicity call is “inactive”.
Turning to `CC[C@@H](O[Si](C#C[Si](C(C)C)(C(C)C)C(C)C)(C(C)C)C(C)C)c1cn([C@H](CO)Cc2ccccc2)nn1`, the cytotoxicity call is “inactive”.
For `C[C@H](CO)N1C[C@H](C)[C@H](CN(C)Cc2ccccc2F)Oc2cc(C#CC3CC3)ccc2S1(=O)=O`, the cytotoxicity call is “inactive”.
